mHTT-CaM PPI inh = inhibitors of human mutant huntingtin-calmodulin interaction; AID 1671202; inhibition, % at 15 µM; 190,000 tested, 3.6% active; AlphaScreen His-mHTT/GST-CaM binding, luminescence
Pf apPOL inh = Pf-apPOL DNA polymerase inhibition. inhibition, % at 10 µM. 210,000 tested, 0.25% active. Recombinant Pf-apPOL, molecular beacon fluorescence, 1.5 h
Numbers stand for hits; n = inactive; x = no result shown; ! = a repeat was not active. In the library only some 3.5% were active in any assay of this set; here they are far more common. No stated cut-off is given here; in the data, active means inhibition above about 50%; inactive means the rest.

SMILES	mHTT-CaM PPI inh	Pf apPOL inh
COCC(=O)N1CCCN(C2=Nc3ccc(C)cc3Oc3ccc(C)cc32)CC1	n	n
Cc1ccc(CNC(=O)c2cc3n(n2)CCCN(Cc2cccc(C)c2)C3=O)cc1	n	n
COc1ccccc1N1CCN(C(=O)c2ccncc2)CC1	n	n
O=C(Cc1c[nH]c2ccccc12)N(Cc1cccs1)C1(C(=O)NC2CCCCC2)CCCCC1	n	n
O=C(CCc1csc(NC(=O)c2cccs2)n1)Nc1nc(-c2cccnc2)cs1	n	n
CCCC(C(=O)O)N1C(=O)C(=CC=Cc2ccco2)SC1=S (centres undefined)	84	92
CC(C)(C)C(=O)N1CCCN(C2CCN(Cc3ccccc3)C2=O)CC1 (centres undefined)	n	n
Cc1ccccc1C(=O)Nc1ccc(F)c(Cl)c1	n	n
COc1cc(OC)c(CNc2ccc3c(c2)OCO3)cc1Br	100	n
O=C1NC(=Nc2ccccc2)S/C1=C/c1cccc(O)c1	n	n
N#CC(c1ccccc1O)N1N=C(c2ccccc2)CC1c1ccccc1 (centres undefined)	92	n
Cc1cc(C2CCCN2C(=O)Nc2ccc3c(c2)OCCO3)on1 (centres undefined)	n	n
c1ccc(-n2ncc3c2CCc2c-3[nH]c3ccccc23)cc1	n	n
CCOc1ccc(Nc2nc(-c3c(C)nc4cc(C)ccn34)cs2)cc1	67	n
COc1ccc(/C=C2/C(=N)N3C(c4ccccc4)=CSC3=NC2=O)cc1Br	n	n
COc1ccc(C2/C=C\CN(CC3CCCCC3)CC(=O)N2Cc2ccc(F)cc2)cc1 (centres undefined)	n	n
CC(C)Cn1cc2c3c(cccc31)CN(C(=O)c1ccccn1)CC2	88	n
Oc1ccc(C2=Nn3c(nnc3-c3cccc(F)c3)SC2)cc1O	n	n
O=C1/C(=C/c2ccc(-c3ccc([N+](=O)[O-])cc3)o2)C=C(c2ccccc2)N1c1cccnc1	65.0	n
COc1cccc(CN2CCc3c(cc(C(=O)NCc4ccc(F)cc4)n3C)C2)c1	54	n
O=C1NC(=Nc2ccc(Cl)cc2)SC1Cc1ccccc1[N+](=O)[O-] (centres undefined)	n	n
Cc1ccc(C)c(C2=NN(C(=O)CN3CCOCC3)C(c3ccc(Cl)cc3)C2)c1 (centres undefined)	n	n
CCCCC(=O)NC(c1ccccc1OC)c1cc([N+](=O)[O-])c2cccnc2c1O (centres undefined)	100.0!	n
Oc1ccc(/C=N\Nc2nncn2/N=C\c2ccc(O)c(O)c2)cc1O	n	x
O=S(=O)(Nc1ccccc1)c1ccc2[nH]c3c(c2c1)CCCCC3	100	n
SMILES	mHTT-CaM PPI inh	Pf apPOL inh
CCCCc1ccc(C2C(C#N)=C(N)SC(N)=C2C#N)s1	55.2	n
Cc1nc2ccccn2c1-c1csc(NCc2ccccc2)n1	n	n
Cn1nc(-c2nc(-c3cccc(F)c3)no2)c2c1CCN(C(=O)c1cccc(F)c1)C2	n	n
O=C(C=Cc1ccc2ccccc2n1)c1cccc(O)c1	n	n
CCc1nc(-c2cccnc2N2CCCC(C(=O)NCc3ccc(SC)cc3)C2)no1 (centres undefined)	n	n
CC1=C(C(=O)Nc2cc(C(F)(F)F)ccc2Cl)C(c2ccccc2)C2=C(CCCC2=O)N1 (centres undefined)	n	n
O=C(c1cc2c(s1)CCC(C(=O)N1CCN(c3ccccn3)CC1)C2)N1CCCC1 (centres undefined)	n	n
COc1nccnc1N1CCC(N(C)S(=O)(=O)c2cccs2)C1 (centres undefined)	n	n
CCN1C(=O)C2(SCCN2C(=O)c2cccc(OC)c2)c2cc(F)ccc21 (centres undefined)	n	n
CCC(C)c1ccccc1OCC(O)CNC(C)(C)C(C)(C)C (centres undefined)	100	n
Fc1cccc2c1N[C@@H](c1c3ccccc3cc3ccccc13)[C@H]1CC=C[C@@H]21	n	x
O=C(Cc1nc(-c2ccccn2)n[nH]1)Nc1ccc(F)c(F)c1	86	n
CN(C)/C=C1\N=C(c2ccccc2)c2cc(Cl)ccc2N(C)C1=O	51.0	n
CCN1CCN(C(=O)C2CCN(c3nc4ccc(-c5ccsc5)nc4s3)CC2)CC1	66.6	n
CCn1c(N2CCC(C(=O)Nc3ccc(OC)c(OC)c3)CC2)cc(=O)n(C)c1=O	61.8	n
COc1ccc(NC(=O)C2CC(=O)N(C)C(=Nc3ccc(Cl)c(Cl)c3)S2)cc1 (centres undefined)	85	n
CC(C)NC(=O)c1ccc(OCC2CCCN(C(=O)c3ccc(Br)o3)C2)cc1 (centres undefined)	n	n
CN(C)c1cc(Cl)cc(Cl)c1	x	n
Cc1ccnc(N2CCCC(C(=O)N3CC=C(c4ccccc4)CC3)C2)n1 (centres undefined)	68	n
CCOc1ccc(NC(=O)CSc2nnc(-c3ccco3)c(-c3ccco3)n2)cc1	82	n
CC1CCc2c(cnc3c(C(=O)NCCc4cccs4)cnn23)C1 (centres undefined)	n	n
COc1ccc(C2CC(c3ccc(Cl)cc3)Nc3nc(N)nn32)cc1OC (centres undefined)	n	n
Cc1ccnc(N2CCC(C(=O)N3CCN(c4cccc(C(F)(F)F)c4)CC3)CC2)n1	n	n
Cc1csc(SCc2cc(=O)c(OC(=O)c3cccc([N+](=O)[O-])c3)co2)n1	n	n
COc1ccc(CNC(=O)Nc2nc3ccc(SC)cc3s2)cc1OC	n	n
SMILES	mHTT-CaM PPI inh	Pf apPOL inh
CCOC(=O)c1ccc(N=Cc2cc(I)cc(I)c2O)cc1	x	n
O=C(NN1C(=O)C2CC=CCC2C1=O)c1ccncc1 (centres undefined)	n	n
O=C(O)c1cccc(NC2SC(=O)N(c3ccccc3)C2=O)c1 (centres undefined)	n	n
CC(=O)c1c(-c2ccccc2)c2cc([N+](=O)[O-])ccc2n1C	n	n
CCOc1ccccc1NS(=O)(=O)c1ccc2[nH]c3c(c2c1)CCCCC3	n	n
CCOC1=NN(c2ccc([N+](=O)[O-])cc2)C(=O)/C1=C/c1cccc(Cl)c1Cl	65.0	n
Cc1nnc(C2CCCN(C(=O)c3cc(-c4cccs4)[nH]n3)C2)s1 (centres undefined)	n	n
COc1cc(C(CCN2CCOCC2)c2c(OC)cc(OC)c3c(C)cc(=O)oc23)cc(OC)c1OC (centres undefined)	n	n
CCN(C(=O)c1ccccc1F)c1ccccc1	n	n
O=C(Nc1nnc2ccccn12)c1cccc(C(F)(F)F)c1	n	n
Cc1ccc(CNC(=O)c2ccncc2)cc1	n	n
O=c1oc2ccc(Br)cc2cc1-c1nc2ccccc2[nH]1	n	83
CCOc1ccc(CC(=O)NC2CC(O)C(CO)C2)cc1 (centres undefined)	n	n
CCN(CC)S(=O)(=O)c1ccc(Cl)c(C(=O)Nc2nnc(Cc3cccc(C)c3)s2)c1	n	n
COc1cccc(C(=O)N2CCN(c3ccc(-c4ccccn4)nn3)CC2)c1OC	100	n
C=CCn1c(SCC(=O)Nc2ccc(F)cc2)nnc1-c1cccc(OC)c1	n	n
O=C(NNC(=O)c1ccc(Cl)cc1)C(=O)NNC(=O)c1ccc(Cl)cc1	x	90
COc1c(O)ccc(C2Oc3ccccc3C3CC(c4cccs4)=NN32)c1[N+](=O)[O-] (centres undefined)	55	n
Cc1ccc(C2C(C#N)=C(N)Oc3cc(O)ccc32)cc1 (centres undefined)	n	n
COc1cccc(CNc2cccc3cccnc23)c1O	54.0	n
COc1ccc(C)cc1NC(=O)C1c2ccccc2C(=O)N2CCc3ccccc3C12 (centres undefined)	n	n
Cc1cc(C)cc(NC(=O)Cc2nc(-c3ccccn3)n[nH]2)c1	78	n
COc1ccccc1NS(=O)(=O)c1ccc2[nH]c(=O)sc2c1	n	n

Screens from PubChem.
